{"source": "PubChem BioAssay (NCI)", "note": "This is part of a sample that, as a whole, favours compounds with a hit. Of some 83,000 tested, about 20% had one in any assay.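 Negative percent growth values reflect cell death: -40 means 40% of the cells present at the start died, and -100 means all died.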 The source made the active and inactive calls. Rule for the calls: active = growth percent below 10; inactive = the rest."}
{"test_system": "SF-268 CNS", "assay": "NCI-60 one-dose screen, 48 h (100 = growth as untreated, 0 = no growth, -100 = all killed)", "conditions": "10 µM unless noted"}
{"smiles": "O=C1C=Cc2ncccc2C1=O", "growth": "97% (inactive)"}
{"smiles": "COc1cc2c(cc1OC)C(=O)/C(=C/c1cc(-c3ccc4c(c3)OCO4)n[nH]1)C2", "growth": "-53.4% (active)"}
{"smiles": "CCN(CC)CCCCCCNc1ccnc2cc(Cl)ccc12", "growth": "77.4% (inactive)"}
{"smiles": "COC(c1ccccc1)(c1ccccc1)c1ccccc1", "growth": "98.5% (inactive)"}
{"smiles": "CC(CNc1nc(Nc2ccc(Cl)c(Cl)c2)nc(C(Cl)(Cl)Cl)n1)N(C)C", "note": "(stereo unspecified)", "growth": "11.5% (inactive)"}
{"smiles": "COc1cccc2c1C(=O)c1c(O)c3c(c(O)c1C2=O)C[C@@](O)(C(=O)CO)C[C@@H]3OC1C[C@H](N)[C@H](O)[C@H](C)O1", "note": "(stereo partly specified)", "growth": "-31.7% (active)"}
{"smiles": "COc1cc2[nH]c(C(=O)c3cc(OC)c(OC)c(OC)c3)c(N)c2cc1C#CCO", "growth": "32.5% (inactive)"}
{"smiles": "CN(C)c1ccc(N=C2C=CC(=O)C=C2)cc1", "growth": "101% (inactive)"}
{"smiles": "COc1ccc(C(=O)c2cc(OC)c(OC)c(OC)c2)cc1/C=C/C(=O)c1cc(OC)c(OC)c(OC)c1", "growth": "88.7% (inactive)"}
{"smiles": "Nc1c(C(=O)Nc2cccc(Br)c2)sc2nc3c(cc12)C(=O)CCC3", "growth": "62.6% (inactive)"}
{"smiles": "O=C1NC(=Nc2ccc(S(=O)(=O)Nc3nccs3)cc2)S/C1=C\\c1coc2ccccc2c1=O", "growth": "123% (inactive)"}
{"smiles": "COc1ccc(C(=O)/C=C/c2cc(-c3cc(OC)c(OC)c(OC)c3)n[nH]2)cc1OC", "growth": "-20.1% (active)"}
{"smiles": "COc1cc2[nH]c(C(=O)c3cc(OC)c(OC)c(OC)c3)c(N)c2cc1C#CC1CC1", "growth": "40.7% (inactive)"}
{"smiles": "O=C(NC1=CC(=O)c2ccccc2C1=O)c1ccccc1", "growth": "39.3% (inactive)"}
{"smiles": "COC(=O)c1cc(=O)nc(N/N=C/c2ccc(C)cc2)s1", "growth": "104% (inactive)"}
{"smiles": "COc1cc(C(=O)/C=C/c2cc(-c3ccc4c(c3)OCO4)n[nH]2)cc(OC)c1OC", "growth": "-8.16% (active)"}
{"smiles": "O=C(/C=C\\c1ccc2c(c1)OCO2)/C=C/c1ccc2c(c1)OCO2", "growth": "93.3% (inactive)"}
{"smiles": "COc1cc(-c2cc(-c3nc4cc(Cl)c(Cl)cc4[nH]3)[nH]n2)cc(OC)c1OC", "growth": "96.5% (inactive)"}
{"smiles": "COC1=C(Br)C(=O)C(OC)=C(Br)C1=O", "growth": "111% (inactive)"}
{"smiles": "COc1ccc2c(c1)C/C(=C\\c1cc(-c3ccc4c(c3)OCO4)n[nH]1)C2=O", "growth": "106% (inactive)"}
{"smiles": "CC(C)(C)c1ccc(OP(=S)(N/N=C/c2ccccc2O)Oc2ccc(C(C)(C)C)cc2)cc1", "growth": "69.8% (inactive)"}
{"smiles": "OCC12CCCC(CO)(COC1)C2O", "note": "(stereo unspecified)", "growth": "113% (inactive)"}
{"smiles": "COc1ccc(-c2cc(/C=C/C(=O)c3ccc(N)cc3)[nH]n2)cc1", "growth": "17% (inactive)"}
{"smiles": "O=c1c(CNc2ccc(S(=O)(=O)Nc3ncccn3)cc2)coc2ccccc12", "growth": "108% (inactive)"}
{"smiles": "NC(Cc1ccc(O)cc1)C(=O)N/N=C/c1ccccc1O", "note": "(stereo unspecified)", "growth": "104% (inactive)"}
{"smiles": "COc1ccc2c(c1)C/C(=C\\c1cc(-c3cc(OC)c(OC)c(OC)c3)n[nH]1)C2=O", "growth": "100% (inactive)"}
{"smiles": "O=c1c(CNc2ccc(S(=O)(=O)Nc3nccs3)cc2)coc2ccccc12", "growth": "113% (inactive)"}
{"smiles": "Nc1c(C(=O)Nc2cccc(Cl)c2)sc2ncc(Cl)cc12", "growth": "63.5% (inactive)"}
{"smiles": "CCN(CC)CCCCCNc1cc(OC(=O)c2ccccc2)cc2cccnc12", "growth": "93.2% (inactive)"}
{"smiles": "Fc1ccc2nc(-c3cc(-c4ccc5c(c4)OCO5)n[nH]3)[nH]c2c1", "growth": "77.5% (inactive)"}
{"smiles": "C#Cc1cc2c(N)c(C(=O)c3cc(OC)c(OC)c(OC)c3)[nH]c2cc1OC", "growth": "49.6% (inactive)"}
{"smiles": "Cc1cc(Cl)c2c(N(C)C)cccc2n1", "growth": "111% (inactive)"}
{"smiles": "COc1ccc(/C=C2\\N=C(c3ccccc3)N(c3cc(OC)c(OC)cc3C(=O)N3N=C(C)CC3=O)C2=O)cc1", "growth": "91.4% (inactive)"}
{"smiles": "COc1ccc2nc(-c3c(-c4ccccc4)nc4ncccn34)[nH]c2c1", "growth": "109% (inactive)"}
{"smiles": "O=C1C=C(C(O)c2ccc(O)cc2)C(=O)c2ccccc21", "note": "(stereo unspecified)", "growth": "108% (inactive)"}
{"smiles": "Cc1ccc(-c2nc3ccc(Cl)cc3c(=O)n2N2C(=O)CSC2c2ccccc2Cl)cc1", "note": "(stereo unspecified)", "growth": "60.4% (inactive)"}
{"smiles": "NS(=O)(=O)c1ccc(CCNC(=O)/C=C/c2ccc(Cl)cc2)cc1", "growth": "95.6% (inactive)"}
{"test_system": "SF-295 CNS", "assay": "NCI-60 one-dose screen, 48 h (100 = growth as untreated, 0 = no growth, -100 = all killed)", "conditions": "10 µM unless noted"}
{"smiles": "O=C1C=Cc2ncccc2C1=O", "growth": "102% (inactive)"}
{"smiles": "CCN(CC)CCCCCCNc1ccnc2cc(Cl)ccc12", "growth": "97% (inactive)"}
{"smiles": "COC(c1ccccc1)(c1ccccc1)c1ccccc1", "growth": "90.7% (inactive)"}
{"smiles": "COc1cccc2c1C(=O)c1c(O)c3c(c(O)c1C2=O)C[C@@](O)(C(=O)CO)C[C@@H]3OC1C[C@H](N)[C@H](O)[C@H](C)O1", "note": "(stereo partly specified)", "growth": "-22.4% (active)"}
{"smiles": "CN(C)c1ccc(N=C2C=CC(=O)C=C2)cc1", "growth": "95.1% (inactive)"}
{"smiles": "O=C(NC1=CC(=O)c2ccccc2C1=O)c1ccccc1", "growth": "4.13% (active)"}
{"smiles": "O=C(/C=C\\c1ccc2c(c1)OCO2)/C=C/c1ccc2c(c1)OCO2", "growth": "89.7% (inactive)"}
{"smiles": "COC1=C(Br)C(=O)C(OC)=C(Br)C1=O", "growth": "111% (inactive)"}
{"smiles": "CCN(CC)CCCCCNc1cc(OC(=O)c2ccccc2)cc2cccnc12", "growth": "110% (inactive)"}
